Out of some 360,000 compounds screened, about 11,000 (3.1%) were called active. Where a call stands in place of a potency, no number is given. Roughly 4% stayed inconclusive and do not appear here. The sample holds actives, similar compounds and a random draw of the others, so the mix is not that of the screen. Calls follow the shape of the dose curve; as a rule, active = well fitted inhibition curve with a large enough effect; inconclusive = small, poorly fitted or top-dose-only effect; inactive = no such curve, though single readings can be large or run the other way.
molecular target: Schistosoma mansoni thioredoxin glutathione reductase (TGR) (UniProt Q962Y6); experiment: qHTS Assay for the Inhibitors of Schistosoma Mansoni Peroxiredoxins; conditions: purified TGR, DTNB reduction, TNB absorbance 405 nm; series mostly up to 114 µM; also: nearly all actives have a fitted effect of over 60% in size
From the text: Schistosomiasis is a major neglected tropical disease that currently affects over 200 million. It is caused by different species of flatworms, such as Schistosoma mansoni. Over the last century, drugs to treat the disease have evolved from potassium antimonyl tartrate, artemisinin, oxamniquine, to praziquantel, with praziquantel remaining the universally-used single drug of choice over the past three decades. However, transmission rates have changed little with praziquantel, and there is evidence for the development of drug resistant parasites. Because there is currently no suitable alternative therapy available, there is an urgent need to identify new targets and drugs for schistosomiasis treatment. Thioredoxin glutathione reductase (TGR), one uniquely positioned S. mansoni enzyme, has been identified as a major component of the worms' distinct and compressed antioxidant "firewall". TGR is a multifunctional enzyme that catalyzes the interconversion between reduced and oxidized forms of both glutathione (GSH) and thioredoxins, thus making it an attractive new antiparasitic target. Recently, a quantitative high-throughput screen of the NIH Molecular Libraries Small Molecule Repository (MLSMR, ~71K at the time of the screen in 2007) was performed using an assay that targeted both TGR and peroxiredoxin2 (Prx2, an H2O2-reducing enzymatic component of the S. mansoni redox "firewall") by following the decrease of NADPH fluorescence. […] Additional mechanistic link between exogenous NO donation and parasitic injury for the oxadiazole-2-oxide class of compounds was also expanded and better defined. Although the screen addressed both TGR and Prx2, the assay required post-screen target deconvolution for further characterization of the actives. In addition, the fluorescence assay was also subject to fluorescence interference from compound library members. We have developed a 1536-well-based kinetic HTS assay to address TGR alone. The assay followed the reduction of 5, 5'-dithiobis (2-nitrobenzoic acid) (DTNB) (Ellman's reagent) by NADPH and measured the increase in absorbance at 412 nm of the reaction product, TNB. […] This assay format can be used to screen the current MLSMR collection (with >300K compounds available) to find novel TGR inhibitors. Furoxan is a good choice to serve as a positive control in the primary HTS assay.
Three microliters of reagents (100 uM NADPH and 20 nM TGR or 100 uM NADPH as no-enzyme control) were dispensed into 1,536-well black clear-bottomed plates. Compounds (23 nL) were transferred via Kalypsys pin tool equipped with 1536-pin array (10 nL slotted pins, V&P Scientific, San Diego, CA). The plates were then be incubated for 15 min at room temperature, and 1 uL aliquot of 500 uM NADPH were added, immediately followed by a 1 uL aliquot of 15 mM DTNB to start the reaction. The plate was transferred to a ViewLux high-throughput CCD imager (Perkin-Elmer, Wellesley, MA) where kinetic measurements of the TNB absorbance were acquired using a 405 excitation filter. Throughout the screen, reagent bottles and all liquid lines were made light-tight to minimize reagent degradation. All screening operations were performed on a fully integrated robotic system (Kalypsys, San Diego, CA) containing one RX-130 and two RX-90 anthropomorphic robotic arms (Staubli, Duncan, SC). Library plates were screened starting from the lowest and proceeding to the highest concentration, and a "double-dipping" step of the highest concentration was required to access higher concentrations of compounds. Vehicle-only plates, with DMSO being pin-transferred to the entire column 5-48 compound area, were inserted uniformly at the beginning and the end of each library in order to monitor for and record any shifts in the background, which can be affected by reagent dispensers or loss in enzyme activity overtime. […]
Potency is read from the fitted curve at half-maximal effect.

| Compound | Potency |
| --- | --- |
| COc1cccc(NC(=O)c2csnn2)c1 | inactive |
| COc1ccc(OCCCC(=O)Nc2nnc(C3CCCO3)s2)cc1 (configuration not stated) | inactive |
| Cc1ccc(Cl)cc1N1CCN(C(=O)CN2C(=O)COc3ccc(S(=O)(=O)N4CCOCC4)cc32)CC1 | inactive |
| CS/C(=C\[N+](=O)[O-])Nc1ccc(C)cc1 | 0.316 µM (active) |
| O=C(O)c1cc(Cl)c(Cl)cc1C(=O)Nc1cccc2ncccc12 | inactive |
| COc1ccc(Br)cc1C1CC(=O)Nc2c1c(C)nn2-c1nc(C)cc(C)n1 (configuration not stated) | inactive |
| Cc1noc(C)c1C(=O)NCC1COc2ccccc2O1 (configuration not stated) | inactive |
| CCOc1ccc(OCC)c(NC(=O)c2cc(C)nc3c2c(C)nn3-c2cccc(Cl)c2C)c1 | inactive |
| COC(=O)C1=CN(Cc2ccc(OC)cc2)C=C(C(=O)OC)C1c1ccc(O)c(OC)c1 | inactive |
| COc1ccccc1C(=O)Nn1cnnc1 | inactive |
| Cc1ccc(CNC(=O)CSc2c(C)cnc3c2c(=O)n(C)c(=O)n3C)cc1 | inactive |
| Cc1ccc(OCCSc2nc3ccc(NC(=O)COc4ccc(C)cc4)cc3s2)cc1 | inactive |
| CCOc1ccc(S(=O)(=O)c2cn(Cc3ccccc3)c3ccc(OCC)cc3c2=O)cc1 | inactive |
| CCOC(=O)CN(C)Cc1c[nH]c2ccccc12 | 35.5 µM (active) |
| O=C(O)CN1c2cccc3cccc(c23)S1(=O)=O | 35.5 µM (active) |
| CCc1cccc(-n2nnc(-c3nsc(NC(=O)c4ccc(C)cc4)n3)c2C)c1 | inactive |
| COc1cc(OC)cc(C(=O)OCC(=O)Nc2sccc2C(N)=O)c1 | inactive |
| O=C(CCN1CCCCC1)N=Nc1c(O)[nH]c2ccccc12 | 11.2 µM (active) |
| COC(c1ccccc1)c1nnc(CCC(=O)N2CCN(CCOc3ccccc3)CC2)o1 (configuration not stated) | inactive |
| O=C(O)c1c(CNCc2cccc(F)c2)c2ccccc2n1Cc1ccccc1 | inactive |
| COc1ccc(NC(=O)CCc2nnc3n(CC(C)C)c(=O)c4ccccc4n23)cc1OC | inactive |

| Compound | Potency |
| --- | --- |
| O=C1c2ccccc2C(=O)N1CCC(O)C[N+](=O)[O-] (configuration not stated) | 28.2 µM (active) |
| CC(C)OCCCNC(=O)c1ccc(C2SCC(=O)N2Cc2ccco2)cc1 (configuration not stated) | 25.1 µM (active) |
| O=C(CSc1oc(-c2ccco2)nc1S(=O)(=O)c1ccccc1)c1ccc(Cl)cc1 | inactive |
| CNC(=O)c1ccc(-c2nc(CN3CCc4ccccc43)c(C)o2)cc1 | inactive |
| O=C(NCc1ccco1)c1cccn2c(=O)c3c4c(sc3nc12)CCCC4 | 12.6 µM (active) |
| Cc1ccccc1CN1C[C@@H]2C[C@@H](c3ccc4nsnc4c3)N3CCC[C@@]23C1=O | inactive |
| O=C(/C=C/c1ccccc1)N1CCN(Cc2cc(=O)n3nc(-c4ccccc4F)sc3n2)CC1 | inactive |
| CCN1N=C(c2ccccc2)CCC1=O | inactive |
| CC(=O)Nc1ccc(S(=O)(=O)NC2(C(F)(F)F)C(=O)Nc3c2c(=O)[nH]c(=O)n3Cc2ccccc2)cc1 (configuration not stated) | inactive |
| CCc1cc(C(N)=O)c(NC(=O)c2ccc(OC)cc2)s1 | inactive |
| O=C(COC(=O)c1cccs1)NCc1cccs1 | inactive |
| Cc1ccc(C(=O)N/N=C\c2cc(Br)c(Br)o2)cn1 | 22.4 µM (active) |
| Cc1ccc2c(=O)cc(C(=O)Nc3sc4c(c3C(=O)NCc3cccnc3)CCCC4)oc2c1 | inactive |
| CCOc1ccc(C2C(=O)N(C3CCCCC3)CC(=O)N2CCC2=CCCCC2)cc1OC (configuration not stated) | inactive |
| Cc1ccc(C)c(N2CCN(C(=O)Cc3c(C(=O)O)c(C)cn3C)CC2)c1 | inactive |
| COc1ccc(NC(=O)C2CCCN(S(=O)(=O)c3c(C)[nH]c(=O)[nH]c3=O)C2)c(OC)c1 (configuration not stated) | inactive |
| COC(=O)C1=C(C)N(c2ccc(Br)cc2)C(=O)/C1=C\c1ccco1 | 35.5 µM (active) |
| Cc1cccc(NC(=O)COC(=O)CCc2ccccc2)c1C | inactive |
| CCCOC(=O)CC1C(=O)NCCN1Cc1ccc(F)cc1 (configuration not stated) | inactive |
| CC1CSc2nnc(CCc3ccccc3)n21 (configuration not stated) | inactive |
| COC(=O)c1cc(C)sc1NC(=O)CC1Nc2ccccc2NC1=O (configuration not stated) | inactive |

| Compound | Potency |
| --- | --- |
| CCOC(=O)C(C(=O)OCC)C(C#N)c1ccccc1 (configuration not stated) | inactive |
| Cc1ccc(N2CC(c3nnc(Cc4ccccc4Cl)o3)CC2=O)cc1 (configuration not stated) | inactive |
| COC(=O)c1ccccc1NC(=O)c1cncc(Br)c1 | inactive |
| CN(C)S(=O)(=O)c1cccc(NC(=O)COC(=O)/C=C/c2cccs2)c1 | inactive |
| COc1ccc(OCC(=O)OCCN(C)C)cc1 | inactive |
| O=C(c1ccco1)N1CCN(C(=O)c2ccc(COc3ccc(F)cc3)o2)CC1 | 44.7 µM (active) |
| COC(=O)c1ccc(CSc2nnc(N)s2)o1 | inactive |
| Cc1ccn2c(Nc3ccc4c(c3)OCCO4)c(-c3ccc(C)s3)nc2c1 | inactive |
| c1ccc(-n2nnnc2N2CCOCC2)cc1 | inactive |
| Cc1cccc(C)c1NC(=O)CS(=O)CC(=O)N1CCN(c2ccccc2)CC1 (configuration not stated) | inactive |
| C=CS(=O)c1sc(Cl)c(N2CCOCC2)c1[N+](=O)[O-] (configuration not stated) | 0.199 µM (active) |
| COc1ccc(-c2cc(NCc3ccc(F)cc3)n3cnnc3n2)cc1 | inactive |
| COc1cccc(/C=C2\SC(=N)N(c3ccc(F)cc3)C2=O)c1 | inactive |
| O=C(C1CCCN(S(=O)(=O)c2cccc3nonc23)C1)N1CCN(c2ccccc2F)CC1 (configuration not stated) | inactive |
| C=CCNc1cnn(-c2ccc(C)cc2)c(=O)c1Cl | inactive |
| CC(C)CN1CCNC(=O)C1CC(=O)N(C)CC1CCOCC1 (configuration not stated) | inactive |
| O=C(COC(=O)CCc1c[nH]c(=O)[nH]1)Nc1ccccc1Cl | 44.7 µM (active) |
| CCOc1cc(NC(=O)CCl)c(OCC)cc1NC(C)=O | 44.7 µM (active) |
| Cc1onc(NC(=O)c2ccc([N+](=O)[O-])o2)c1Br | 28.2 µM (active) |
| Cc1ccccc1NC(=O)Cn1c(=O)n(CCCCC(=O)NCc2ccccc2Cl)c(=O)c2ccccc21 | inactive |

From PubChem BioAssay AID485364 (National Center for Advancing Translational Sciences (NCATS), 2010)
